Assay [1] in a line: qHTS Assay for Lipid Storage Modulators (AID 1519; calls by dose curve). Conditions: Drosophila S3 cells, BODIPY lipid droplet/cell ratio, laser cytometry, cells loaded with oleic acid. The gist of the method:
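Cells seeded at 5,000 per well were treated with compounds over a concentration series and loaded with oleic acid (400 uM, as added). Lipid droplet fluorescence (488 nm excitation, 500-530 nm channel) was read by laser-scanning cytometry and normalized to 20 uM Triacsin C.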
A general note: In qHTS, concentration-response curves come from the screen itself.

Assay [2] addresses Ubiquitin carboxyl-terminal hydrolase 1 (Homo sapiens) (UniProt O94782). The assay is described as follows: Inhibitors of USP1/UAF1: Pilot qHTS (AID 504865).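 Also: rhodamine fluorescence freed from ubiquitin-rhodamine substrate followed over time; top concentration of the series differs between compounds; % is scaled to controls: 0 for no effect and ±100 for the full control effect; nearly all actives have a fitted effect of over 35% in size.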 The following applies: purified USP1/UAF1, Ub-rhodamine cleavage fluorescence; series mostly up to 54.9 µM. The gist of the method: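 1nM USP1/UAF1 + cpd, 15 min RT; start w/ Ub-Rho 150nM final; kinetic FL 480/540 nm, 6 reads q60 s. Buffer 50mM HEPES pH 7.8, 0.5mM EDTA, 1mM TCEP, 0.01% Tween-20, 0.1 mg/ml BSA.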

A short description of assay [3]: AP1 Signaling Pathway (AID 357; active = well fitted curve in either direction with a large enough effect, not every such curve was filed as active;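 also: ME-180 reporter cells stimulated with EGF at its EC50 level; % is scaled to controls: 0 for no effect and ±100 for the full control effect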). The following applies: ME-180 AP-1-bla reporter, EGF-induced, beta-lactamase ratio, 5 h; at 7.69 µM (top of the series) unless noted. The gist of the method:
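A ratiometric CCF4 readout (405 nm excitation; 460 and 530 nm emission) quantified AP-1-driven beta-lactamase in ME-180 cells after 5 h with compound and EC50 EGF; AC50 values were derived for activators and inhibitors.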

In assay [4] the target is Cytochrome P450 1A2 (Homo sapiens) (UniProt P05177). The assay can be described thus: p450-cyp1a2 (AID 410; calls by dose curve;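 also: -100% = full effect of reference inhibitor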). Conditions: recombinant CYP1A2, luciferin-ME demethylation, luminescence; series mostly up to 57 µM. The gist of the method:
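Luminescent readout of luciferin formed from Luciferin-ME by human CYP1A2; data normalized against complete inhibition by 57 uM furafylline. Enzyme 20nM, substrate 100uM at Km, 100mM KPO4 buffer, 60 min reaction at room temperature.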

Assay [5] in a line: NFAT Signaling Pathway (AID 444; active = well fitted curve in either direction with a large enough effect, not every such curve was filed as active;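 also: carbachol stimulus at about its EC50 of 1 µM final; % is scaled to controls: 0 for no effect and ±100 for the full control effect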). The following applies: Jurkat NFAT-bla M1, carbachol, beta-lactamase ratio, 5 h; at 7.69 µM (top of the series) unless noted. The gist of the method:
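Read-out: CCF4 FRET ratio (460 nm/530 nm) after 1 h RT dye loading, used for %activity and AC50 from titration series. Cells: Jurkat NFAT-β-lactamase/M1 line, treated with compound plus 1 uM carbachol for 5 h, 37 °C.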

The nature of assay [6]: Stat Signaling Pathway (AID 446; active = well fitted curve in either direction with a large enough effect, not every such curve was filed as active;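 also: ME-180 cervical cancer cells given 40 pM IL-6 alongside compound; SIE-controlled beta-lactamase reporter measured as 460/530 nm FRET emission ratio; % is scaled to controls: 0 for no effect and ±100 for the full control effect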). The following applies: ME-180 SIE beta-lactamase reporter, IL-6 stimulated, 5 h; at 7.69 µM (top of the series) unless noted. The essentials: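 ME-180 SIE-bla cells; overnight plating; cpd + IL-6 40 pM, 5 h, 37 C; LiveBLAzer 2.5 h RT; 460/530 nm emission ratio. Normalized to 300 pM IL-6 and 125 nM JAK inhibitor controls.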
Assay [7] addresses Glucocorticoid receptor (Homo sapiens) (UniProt P04150). The assay is described as follows: GR-GFP Redistribution (AID 450;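 active = compounds whose dose series gives a full or clear partial fitted curve of increased nuclear translocation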; also: potency is read from the fitted curve at half-maximal effect). Conditions: U2OS GR-GFP nuclear translocation, laser cytometry, 2 h.
The target is the same in assay [8]. The assay can be described thus: GR-EFC Redistribution (AID 451; calls by dose curve; also: potency is read from the fitted curve at half-maximal effect). The following applies: CHO-K1 GR-EFC translocation, beta-gal luminescence, 2 h. The gist of the method:
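Translocation of GR-ED fusion to nuclear EA restores b-gal, read by luminescence after 1 h room-temperature detection. Engineered CHO-K1 biosensor cells, 1,000/well, exposed 2 h at 37 C to titrations up to 46 uM final.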

Assay [9] addresses Mitogen-activated protein kinase 10 (Mus musculus) (UniProt Q61831). The assay can be described thus: JNK3 AlphaScreen Assay (AID 530; active = well fitted curve in either direction with a large enough effect, not every such curve was filed as active;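 also: kinase came from lysate of stimulated human HepG2 cells; signal reports phosphorylation of biotinylated GST-cJun 1-79 at Ser73 with 10 µM ATP; % is scaled to controls: 0 for no effect and ±100 for the full control effect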). Conditions: JNK3 lysate, c-Jun phosphorylation; series mostly up to 57.1 µM. The essentials: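 Compound titrations were preincubated 15 minutes at room temperature with substrate, antibody and pre-activated JNK3-containing HepG2 lysate. Reactions were started with 10 uM ATP and stopped with EDTA-containing bead buffer for AlphaScreen detection.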
(Alpha assays give light when donor and acceptor beads are brought close together.)

The target of assay [10] is 3',5'-cyclic-AMP phosphodiesterase 4B (Homo sapiens) (UniProt Q07343). The assay is described as follows: qHTS Assay for Inhibitors of PDE-IV (AID 607; active = well fitted activation curve with a large enough effect in the main read-out, with a control signal flat, not every such curve was filed as active; also: % of control where 0% means no effect). The following applies: HEK293 ACTOne CNG channel cells, membrane potential fluorescence; series mostly up to 22.9 µM. The essentials:
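ACTOne HEK293 cells carry a modified cAMP-gated CNG channel and express endogenous PDE4; plated 1000 cells/well, compounds up to 22.9 uM final. Membrane-potential dye fluorescence (ex 535/em 590) was read; parental cells received 10 uM forskolin + 100 uM RO 20-1724.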

Assay [11] concerns the target ATP-dependent 6-phosphofructokinase (Trypanosoma brucei brucei) (UniProt O15648). The assay can be described thus: qHTS Assay to Find Inhibitors of T. brucei phosphofructokinase: hit validation (AID 492961). The following applies: T. brucei PFK, ADP-Glo luminescence; series mostly up to 24.3 µM. The essentials: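 In this biochemical qHTS validation, titrated compounds were tested against 1.25 nM PFK with 0.1 mM ATP and 0.5 mM F6P. Percent activity came from controls lacking or containing enzyme.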

Assay [12] addresses Luciferin 4-monooxygenase (Photinus pyralis) (UniProt P08659). The assay is described as follows: Biochemical firefly luciferase enzyme assay for NPC (AID 624030).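 Also: purified P. pyralis luciferase at 10 nM with luciferin and ATP substrate; 0% = DMSO and -100% = full luciferase inhibition by PTC124 control; nearly all actives have a fitted effect of over 70% in size.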 The following applies: purified P. pyralis luciferase, luminescence, 5 min; series mostly up to 58.6 µM. The gist of the method:
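Direct inhibition of firefly luciferase enzyme (10 nM final, 50 mM Tris Acetate) assessed by luminescence within 5 minutes. Percent activity scaled between DMSO and PTC124 positive control, with concentration-effect curves classified by fit quality and response.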

A short description of assay [13]: qHTS profiling for inhibitors of Plasmodium falciparum proliferation (AID 504749).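 Also: 0% = DMSO vehicle and full inhibition = artemisinin control; nearly all actives have a fitted effect of over 60% in size.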 The following applies: P. falciparum in erythrocytes, SYBR Green DNA, 72 h, at 12.8 µM (top of the series). The gist of the method:
(§1)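 Infected RBCs, 0.3% parasitemia/2.5% Hct final; cpd 72 h, 37 C, 5% CO2; lysis buffer with saponin/triton/SYBR Green I, o/n RT dark; FI 485/535; norm. to artemisinin (0.29 uM) and DMSO.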

For a further assay, the system named is AS120. The description is as above. The following applies: P. falciparum in erythrocytes, SYBR Green DNA, 72 h; series mostly up to 28.7 µM. The gist of the method:
as §1

Another assay deals with CP238. The description is as above. Conditions: P. falciparum in erythrocytes, SYBR Green DNA, 72 h; series mostly up to 12.8 µM. The gist of the method: as §1
The test system of the next assay is FAB9. The description is as above. Conditions: P. falciparum in erythrocytes, SYBR Green DNA, 72 h; series mostly up to 12.8 µM. The gist of the method:
as §1

The mark [14] stands for this setting: measured here: cell count channel max response.
Where [15] appears, read: measured here: lipid channel max response.

Molecules are shown by their SMILES. Values joined by “and” are separate entries in the source; they are usually repeats but may differ in a detail not shown here. Equal entries are not always repeated. Records with an inconclusive call do not appear. Active and inactive are the calls of the source. Unless noted, calls follow the shape of the dose curve; as a rule, active = well fitted curve in the direction sought with a large enough effect; inconclusive = small, poorly fitted or top-dose-only effect, or another doubt; inactive = no such curve, though single readings can be large; an effect the other way counts as inactive or inconclusive.

Sequence of Glucocorticoid receptor (Homo sapiens) (P04150 whole entry, looked up): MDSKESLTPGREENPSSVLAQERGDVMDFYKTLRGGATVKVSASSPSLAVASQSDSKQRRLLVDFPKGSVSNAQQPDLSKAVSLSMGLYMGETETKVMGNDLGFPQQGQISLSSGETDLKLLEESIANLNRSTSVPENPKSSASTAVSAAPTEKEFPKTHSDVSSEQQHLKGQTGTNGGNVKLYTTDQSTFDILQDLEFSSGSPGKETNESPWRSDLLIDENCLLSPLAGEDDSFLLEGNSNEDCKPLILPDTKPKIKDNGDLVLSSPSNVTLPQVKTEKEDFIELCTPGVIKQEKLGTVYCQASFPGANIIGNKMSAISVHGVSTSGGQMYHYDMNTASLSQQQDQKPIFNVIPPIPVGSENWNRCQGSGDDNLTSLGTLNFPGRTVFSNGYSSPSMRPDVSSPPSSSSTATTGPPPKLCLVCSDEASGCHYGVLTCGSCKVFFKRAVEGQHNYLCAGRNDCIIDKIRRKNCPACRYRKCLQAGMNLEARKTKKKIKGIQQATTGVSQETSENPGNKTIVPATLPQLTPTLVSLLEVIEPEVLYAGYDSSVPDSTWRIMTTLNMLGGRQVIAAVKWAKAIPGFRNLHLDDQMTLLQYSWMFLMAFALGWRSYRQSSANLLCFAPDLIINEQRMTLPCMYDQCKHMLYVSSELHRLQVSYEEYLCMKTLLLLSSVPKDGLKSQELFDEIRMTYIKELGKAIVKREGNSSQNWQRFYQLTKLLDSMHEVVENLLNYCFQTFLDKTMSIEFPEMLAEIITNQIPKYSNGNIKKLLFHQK
Sequence of Ubiquitin carboxyl-terminal hydrolase 1 (Homo sapiens) (O94782 whole entry, looked up): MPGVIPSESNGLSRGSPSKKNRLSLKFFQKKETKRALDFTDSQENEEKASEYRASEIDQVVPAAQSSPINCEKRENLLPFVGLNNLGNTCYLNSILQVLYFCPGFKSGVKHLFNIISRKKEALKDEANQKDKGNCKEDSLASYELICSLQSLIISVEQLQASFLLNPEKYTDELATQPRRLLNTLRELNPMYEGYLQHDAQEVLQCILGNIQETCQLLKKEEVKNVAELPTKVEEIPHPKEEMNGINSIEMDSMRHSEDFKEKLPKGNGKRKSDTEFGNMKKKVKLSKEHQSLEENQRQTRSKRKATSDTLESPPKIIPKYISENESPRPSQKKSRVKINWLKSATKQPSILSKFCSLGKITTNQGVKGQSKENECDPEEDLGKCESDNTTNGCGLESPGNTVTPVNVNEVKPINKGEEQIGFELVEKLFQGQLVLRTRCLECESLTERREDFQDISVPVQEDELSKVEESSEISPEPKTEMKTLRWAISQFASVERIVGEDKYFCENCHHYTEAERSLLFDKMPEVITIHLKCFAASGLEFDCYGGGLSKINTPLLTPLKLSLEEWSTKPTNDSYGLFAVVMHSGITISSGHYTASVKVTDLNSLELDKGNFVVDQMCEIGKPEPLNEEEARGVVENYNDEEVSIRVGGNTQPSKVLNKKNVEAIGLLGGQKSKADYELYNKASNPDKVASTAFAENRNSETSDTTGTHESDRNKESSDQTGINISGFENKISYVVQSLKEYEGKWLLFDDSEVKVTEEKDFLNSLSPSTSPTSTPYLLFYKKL
Sequence of Cytochrome P450 1A2 (Homo sapiens) (P05177 whole entry, looked up): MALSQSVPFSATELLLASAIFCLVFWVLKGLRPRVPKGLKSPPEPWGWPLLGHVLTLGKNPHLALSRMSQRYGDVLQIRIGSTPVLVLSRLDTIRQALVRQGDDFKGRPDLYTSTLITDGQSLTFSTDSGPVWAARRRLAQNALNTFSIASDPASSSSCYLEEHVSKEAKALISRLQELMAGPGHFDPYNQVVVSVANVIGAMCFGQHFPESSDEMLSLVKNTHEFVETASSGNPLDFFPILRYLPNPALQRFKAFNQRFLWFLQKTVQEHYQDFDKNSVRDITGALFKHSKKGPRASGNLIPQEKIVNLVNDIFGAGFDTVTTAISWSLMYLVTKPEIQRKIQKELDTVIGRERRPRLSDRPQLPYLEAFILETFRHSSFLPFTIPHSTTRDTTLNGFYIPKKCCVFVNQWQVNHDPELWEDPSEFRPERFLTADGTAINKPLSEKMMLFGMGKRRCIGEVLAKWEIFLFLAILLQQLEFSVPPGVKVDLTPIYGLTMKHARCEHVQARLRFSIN
Sequence of ATP-dependent 6-phosphofructokinase (Trypanosoma brucei brucei) (O15648 whole entry, looked up): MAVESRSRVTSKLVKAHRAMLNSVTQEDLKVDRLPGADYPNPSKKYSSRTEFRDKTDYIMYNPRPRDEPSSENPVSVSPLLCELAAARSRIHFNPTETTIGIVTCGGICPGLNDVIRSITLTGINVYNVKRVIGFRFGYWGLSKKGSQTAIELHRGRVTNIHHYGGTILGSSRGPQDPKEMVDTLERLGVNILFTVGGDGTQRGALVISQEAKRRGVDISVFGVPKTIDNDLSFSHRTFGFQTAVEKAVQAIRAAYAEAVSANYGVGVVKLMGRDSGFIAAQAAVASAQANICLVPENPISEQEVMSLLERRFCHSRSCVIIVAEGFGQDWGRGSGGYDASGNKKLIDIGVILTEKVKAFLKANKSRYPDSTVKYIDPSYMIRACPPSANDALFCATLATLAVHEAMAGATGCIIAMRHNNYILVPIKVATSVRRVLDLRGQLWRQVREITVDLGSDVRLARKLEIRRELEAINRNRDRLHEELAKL
Sequence of Luciferin 4-monooxygenase (Photinus pyralis) (P08659 whole entry, looked up): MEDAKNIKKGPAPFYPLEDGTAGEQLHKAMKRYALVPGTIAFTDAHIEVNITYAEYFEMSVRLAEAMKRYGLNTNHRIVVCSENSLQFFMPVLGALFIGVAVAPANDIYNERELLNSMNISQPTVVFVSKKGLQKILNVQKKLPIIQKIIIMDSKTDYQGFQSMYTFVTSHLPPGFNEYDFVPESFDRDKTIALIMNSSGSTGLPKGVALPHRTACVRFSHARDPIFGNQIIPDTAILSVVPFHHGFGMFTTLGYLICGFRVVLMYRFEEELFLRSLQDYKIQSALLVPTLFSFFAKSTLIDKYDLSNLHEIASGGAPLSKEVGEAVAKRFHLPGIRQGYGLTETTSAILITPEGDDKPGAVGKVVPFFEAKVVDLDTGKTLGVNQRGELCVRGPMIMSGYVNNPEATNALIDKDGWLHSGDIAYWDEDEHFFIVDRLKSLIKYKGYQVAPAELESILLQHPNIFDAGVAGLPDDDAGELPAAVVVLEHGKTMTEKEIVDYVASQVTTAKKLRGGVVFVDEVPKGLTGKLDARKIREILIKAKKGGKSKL
Sequence of 3',5'-cyclic-AMP phosphodiesterase 4B (Homo sapiens) (Q07343 whole entry, looked up): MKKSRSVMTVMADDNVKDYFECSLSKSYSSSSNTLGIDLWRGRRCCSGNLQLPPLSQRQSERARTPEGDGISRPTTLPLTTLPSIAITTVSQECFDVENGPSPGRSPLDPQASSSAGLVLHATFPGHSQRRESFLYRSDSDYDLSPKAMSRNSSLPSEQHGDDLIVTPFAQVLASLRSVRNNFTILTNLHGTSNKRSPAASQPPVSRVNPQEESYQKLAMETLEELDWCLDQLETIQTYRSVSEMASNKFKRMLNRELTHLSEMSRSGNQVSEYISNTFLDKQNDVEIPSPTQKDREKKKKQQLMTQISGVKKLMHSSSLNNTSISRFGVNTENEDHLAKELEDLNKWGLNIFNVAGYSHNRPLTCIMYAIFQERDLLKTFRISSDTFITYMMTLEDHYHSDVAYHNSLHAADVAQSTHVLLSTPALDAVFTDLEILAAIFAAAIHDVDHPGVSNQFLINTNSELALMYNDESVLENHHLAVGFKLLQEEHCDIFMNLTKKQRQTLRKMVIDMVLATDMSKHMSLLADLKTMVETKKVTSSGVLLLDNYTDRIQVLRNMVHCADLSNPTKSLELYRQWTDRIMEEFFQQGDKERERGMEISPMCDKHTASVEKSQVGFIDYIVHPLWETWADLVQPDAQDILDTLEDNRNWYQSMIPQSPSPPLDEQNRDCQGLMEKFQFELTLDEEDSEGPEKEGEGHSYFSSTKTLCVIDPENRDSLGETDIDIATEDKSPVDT

Turning to `C1CCN2C[C@H]3C[C@H](CN4CCCCC34)C2C1` (some centres not stated), the activity change, negative = inhibition in assay [1] (at 57.5 µM (top of the series)) was 2.4% (inactive) and 4.93% (inactive). Besides, the max response in assay [1] (setting [14]) is 17.1% and 11%; in assay [1] (setting [15]), 19.7% and 18.8%. Also, the Potency entry in [2] was “inactive”.
Consider `C[N+]1(C)CCC[C@@H](OC(=O)C(O)(c2ccccc2)c2ccccc2)C1`, for which the activity change, negative = inhibition in assay [3] is 3.62% [at 17.2 µM] (inactive); in assay [5], -62.4% [at 17.2 µM] (active); in [1] (at 25.7 µM (top of the series)), -3.46% (inactive). Moreover, the Potency result (in assay [4]; in assay [9]; in [10]; in assay [2]; with AS120; with CP238) was “inactive” throughout. Also, the Potency entry in the assay on FAB9 was “inactive”. Also, the activity, negative = inhibition in assay [6] was 11.2% [at 17.2 µM] (inactive); in assay [13] (parasite line A), 9.41% (inactive); in assay [13] (parasite line B), 6.69% (inactive). The Potency in assay [7] and in assay [8] was > 20.6 µM (inactive) throughout. The max response is -12.3% in [1] (setting [14]) and -16.2% in [1] (setting [15]). Besides, the compound was called inactive in assay [11] and in assay [12].
Regarding `O=c1c(O)c(-c2ccc(O)cc2)oc2ccccc12`, the activity change, negative = inhibition in [1] (at 57.5 µM (top of the series)) was 8.84% (inactive). The max response in assay [1] (setting [14]) is -12.3%; in assay [1] (setting [15]), -1%.
Regarding `O=c1[nH]c(=O)n([C@@H]2C[C@H](O)[C@H](CO)O2)cc1I`, the activity change, negative = inhibition in [3] is 9.17% [at 17.2 µM] (inactive); in assay [5], 8.3% [at 17.2 µM] (inactive); in assay [1] (at 25.7 µM (top of the series)) it was -3.3% (inactive). In addition, the Potency entry (in assay [4]; in [9]; in assay [2]; in the assay with AS120; in the assay with CP238; in the assay with FAB9) was “inactive” throughout. Also, the activity, negative = inhibition in [6] is 11.4% [at 17.2 µM] (inactive); in [13] (parasite line A) it was -1.96% (inactive); in assay [13] (parasite line B), 14.3% (inactive). In addition, the Potency in [8] is > 20.6 µM (inactive). Besides, the max response was 2.86% in assay [1] (setting [14]) and 1.83% in [1] (setting [15]). The call in assay [11] and in assay [12] was inactive.
Take `CC1CC2C3CCC4=CC(=O)C=C[C@@]4(C)[C@]3(F)C(O)C[C@]2(C)[C@]1(O)C(=O)CO` (some centres not stated): the activity change, negative = inhibition in assay [1] (at 57.5 µM (top of the series)) is -0.857% (inactive) and 2.9% (inactive). The max response is 20% and 4.4% in assay [1] (setting [14]); 23.5% and 9.45% in assay [1] (setting [15]). The Potency entry in assay [2] was “inactive”.

The values are drawn from PubChem BioAssay (NCATS).
